# From the supplement of paper PMC11417369
# ± gives the standard deviation of the averaged measurements. Whole data set: some 25,000 sequences, median “ln(normalized median fluorescence intensity)” near 8.6, cut for the highest 2% near 10. The sample as a whole holds a higher share of the highest values than the screen did.
# Test system: PfAP2-EXP AP2 domain (GST-tagged)
# Assay: gcPBM binding intensity (ln(normalized median fluorescence intensity)); higher = stronger DNA binding
# In short: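 After 1 h on an Agilent 4 × 180k array of primer-extended double-stranded 36-bp intergenic genomic probes and negative controls, bound GST-tagged P. falciparum DNA-binding domains were detected with Alexa488 anti-GST antibody and scanned at 488 nm. The domains had been expressed in E. coli, and binding took place in 1× PBS with 1% milk, 0.2 mg/ml BSA, 0.5% salmon testes DNA and 0.03% Triton X-100. Binding intensity is the highest Masliner-normalised natural-log median intensity across replicate spots of either probe orientation.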
row,Sequence,gcPBM binding intensity (ln)
1,AAGATATGAGGGAATACACACATATATATATATATA [CACACA_site1581],10.2 ± 0.43
2,GTGCATATGTAGATATGTACATATTTATTTATTATT [XGTACX_site7343],8.38 ± 0.16
3,TGTATAAGGTTTTTACGTTTTGAAGGATGTATTGTT [CACACA_negctrl_site1245],8.59 ± 0.6
4,AAAAAAAAAAAGAAGGGTACATATTATATATAATAT [XGTACX_site6204],8.59 ± 0.48
5,AAAGGAAAAGTTGACTGTACATAAGTAAAAAATAAT [XGTACX_site788],9.15 ± 0.42
6,GAAAGAATAAAATAAACATGCAAATAAAACATAAAA [TGCATGCA_site471],9.27 ± 0.25
7,AATGTAAAATATAAATGTACATATATATATATATAT [XGTACX_site5071],10.2 ± 0.24
8,TATATATTTTTTTCAAGTACACATTACAGTTACATA [XGTACX_site2713],8.62 ± 0.38
9,AAAAATAAGATATATACACACATATAAATATAAATA [CACACA_site7396],8.51 ± 0.38
10,TTACTACTATATTATACACACATATATATATATATA [CACACA_site2621],10.3 ± 0.23
11,AGTATACATATATATACACACACATATATATATATA [CACACA_site7883],9.98 ± 0.62
12,TATTCCTTCTACAATTAAATAATTATAATAAATATA [GTGCAC_negctrl_site26],8.46 ± 0.46
13,GGATTTATTATATATACACACATACAGATATATATA [CACACA_site5222],8.48 ± 0.3
14,AAACAAATATATATATGTACTTATAAAAAAAAAAAT [XGTACX_site2211],8.54 ± 0.45
15,ATGAATATAATAAAGAAACACACGTATACATAATGA [CACACA_site1355],8.8 ± 0.54
16,TTCTTTGTTTTTTTTTTTTTTTTAAAAGATAATATT [XGTACX_negctrl_site381],8.43 ± 0.25
17,AATATTATATATATGGGTACTAATTCCTTTAATTTC [XGTACX_site102],8.15 ± 0.3
18,TCTGGATTGGATTACAAGAAAATAAAATATAAAATA [CACACA_negctrl_site122],8.38 ± 0.4
19,TAAAAAATTTTATATTCACACACATATATATATATA [CACACA_site8109],10.1 ± 0.31
20,ACATATAATATAAATTGTACATATAAATATATTATT [XGTACX_site4268],8.38 ± 0.32
21,AAAAAAAAAATATATATATATATATATATATATATA [GTGCAC_negctrl_site467],9.95 ± 0.53
22,AAAAAAAAAAAATACGTGCACTATGATATATTATAT,8.95 ± 0.092
23,ACACATACATACATATGTACATATATACATATATAC [XGTACX_site5559],8.84 ± 0.26
24,ATTACATGATATATCACACACACATATAGATATATA [CACACA_site7352],8.65 ± 0.44

row,Sequence,gcPBM binding intensity (ln)
1,TACATTCTAATAATTGCACACTGGTTATTAAAAGGA [CACACA_site1614],8.4 ± 0.29
2,TATATATATATATATACATGCATACATATACATACA [TGCATGCA_site897],10.2 ± 0.5
3,AAAAAAAAAAAAGAAACACACACATATATATATATA [CACACA_site8525],10.1 ± 0.31
4,TATATATATATATACACACACACACCCCAAAGCGTA [CACACA_site64],10.4 ± 0.15
5,ATTTTGTATATATTTTGTACATATTTTGTATATATT [XGTACX_site885],8.68 ± 0.3
6,TTTTCATTCAATTATATTTATATATATATATATATA [GTGCAC_negctrl_site538],10.2 ± 0.44
7,CAAACAAATATATGTTGTACTTATTATATATACATA [XGTACX_site2998],8.38 ± 0.33
8,GGGAGGATATTACACAGTACCCAGAAAATCTACGGA [XGTACX_site2551],8.8 ± 0.43
9,TTCTAGAAAACTGATCGTACAAATAAATATAGACAC [XGTACX_site2808],8.88 ± 0.28
10,ATTTTTTTTTTTTTTTTGGGGGGGTATACTTTTAAA [CACACA_negctrl_site1020],11.2 ± 0.18
11,TATATATCTATATATTGTACATATGTTTGTATGTGT [XGTACX_site7420],8.54 ± 0.29
12,AAAAATTTATTTTTAGGTACACAATTGAATTATTTA [XGTACX_site7008],8.16 ± 0.27
13,AAAATACCCGGACACACACACATATATATATATATT [CACACA_site6137],8.83 ± 0.31
14,TATTACATTATATAAACATGCAAAACTATATATTAT [TGCATGCA_site601],8.63 ± 0.45
15,ACACACATATATACATGTACATATATATATATATAT [XGTACX_site451],10.1 ± 0.3
16,TTTTATCGTTTTTTTTTTTTTTTTTTTTTTTTTTTT [CACACA_negctrl_site1309],9.06 ± 0.092
17,TATAATCATAAATACACACACATATATATATATATA [CACACA_site5224],10.2 ± 0.42
18,ATTCATAAAAAGAGGTGTACATTAATATAATATATA [XGTACX_site8283],8.62 ± 0.35
19,ATATATTTACTTAATACACACAAAAAAAAAAAAAAA [CACACA_site3657],8.21 ± 0.52
20,GTTGTAAAAAGAAAATGTACGTAATAAATATATATA [XGTACX_site3081],8.93 ± 0.38
21,TTTTAAAAAGATCATTAAAAAAAAAAAAAGAACAAA [CACACA_negctrl_site528],8.53 ± 0.41
22,CAAAAATAATAGAATACATGCAAAAATAAATGTATA [TGCATGCA_site196],9 ± 0.071
23,AGAAGGATATTATGAAGTACACATATTGTATATGGT [XGTACX_site7503],8.47 ± 0.35
24,AAATGTTGAAATGATACACACATATAAATATAAATA [CACACA_site7229],8.53 ± 0.42

row,Sequence,gcPBM binding intensity (ln)
1,AATAATATATTTAGGGGTACATAATAATATATTTTA [XGTACX_site8366],8.81 ± 0.6
2,ATGATATTATAAAAAAGTACATATGTATATAATTAT [XGTACX_site7652],8.88 ± 0.45
3,ATATATATATATAATGCACACATTATGAATTATGTA [CACACA_site3384],9.98 ± 0.26
4,TTTATATTTATATAAATATAATATATATGAATTATA [XGTACX_negctrl_site466],8.19 ± 0.51
5,TATATATATATATATAGTACATATTTATATATGAAA [XGTACX_site8488],10.1 ± 0.36
6,TTACATATTATACGAAGTACGTACAAATACTTATAT [XGTACX_site8598],8.6 ± 0.26
7,TATACATTATTATTATGTACTTAAATATATATTATA [XGTACX_site5173],8.35 ± 0.34
8,TAATTGTACACATGCACACACAAATATTATAGATGT [CACACA_site6528],8.99 ± 0.37
9,ATATAACACAAGGGCACACATATACCTTTCCTTTTT [CACACA_site412],8.77 ± 0.36
10,AAACAAAAAAAATAAGCACACATATATATATATATA [CACACA_site8173],10.1 ± 0.26
11,TATAATCATATATACACACACATATATATATATATA [CACACA_site2168],10.2 ± 0.43
12,AGAAATGAAATATACACACATACATATATACATATA [CACACA_site4033],8.49 ± 0.27
13,TCTATAAAGGAATATACACACATATATATATATATA [CACACA_site410],10 ± 0.26
14,AAAGTGGCCATATATTTTTTTTTTTTTTTCCTTATT [CACACA_negctrl_site485],8.11 ± 0.53
15,CATGTTCATCAGAACGCACACATAATGGTTTACTTA [CACACA_site898],8.47 ± 0.3
16,TTAATTAAGAAACACACACACATATATATATATATT [CACACA_site2290],8.67 ± 0.42
17,TTTTTTTTTTTCGGGGGTACTAATATATTATTAATA [XGTACX_site7809],10.4 ± 0.34
18,CCTTGCCCCAGGAGTTCACACACATAATAGATTGTC [CACACA_site8138],8.82 ± 0.64
19,CACAGACACGGACACACACACACAAAAAAAAAAAGA [CACACA_site4436],8.44 ± 0.57
20,TATATATATATATATAGTACACATATCACATAAATG [XGTACX_site6379],10.2 ± 0.23
21,GTGTTTTTTTTAGATTGTACATATATATATATATAT [XGTACX_site4562],10.3 ± 0.33
22,AAAAAAAATATACATACATGCATACATAAGTTTCTA [TGCATGCA_site998],8.49 ± 0.24
23,TATACATACATACATACACACACACCGATATATACA [CACACA_site8184],8.78 ± 0.42
24,TATGTATATTTTAATTGTACGTGTATGGTTGTAAAT [XGTACX_site8738],8.79 ± 0.38

row,Sequence,gcPBM binding intensity (ln)
1,CATATAAATAAATATACATGCATACATACATATATA [TGCATGCA_site713],8.51 ± 0.23
2,ATATAATATTTCATGTGGACACATTTTATGATTGTA [XGTACX_site8770],8.74 ± 0.38
3,AATTATTTACCCTATACACACAAAACACGCTAAAAA [CACACA_site1211],8.79 ± 0.43
4,ATGTTCTTTAAAACCACACACCCCCCAACCCCCCTC [CACACA_site2373],10.6 ± 0.13
5,TTATTTAACGTATTCTCACACATATATATATATAAT [CACACA_site5226],8.64 ± 0.42
6,TATGTAATGTTTACAACACACAAATTATAAATACAA [CACACA_site1771],8.38 ± 0.4
7,ACATCTCTTATATATTCACACACATATATATAATTA [CACACA_site8424],8.82 ± 0.35
8,TATAATTATTTTTTCACACATATGTATTTATATATA [CACACA_site4205],8.88 ± 0.43
9,ATATATATATATTGTACACACATTTATGCATATATA [CACACA_site5738],9.97 ± 0.3
10,ATATATATATATATATGTACATATATTTGTAATGTC [XGTACX_site8074],10.2 ± 0.43
11,ATATATATTTATATATGTACATATTTTTGTGTATTT [XGTACX_site1183],8.55 ± 0.43
12,TTAATCCTTTTTAAAAGTACACATATATATATATAT [XGTACX_site962],10.2 ± 0.38
13,AAAAAAAAAAAAAAAAGGGGGGGAGGGATTGAAAAA [CACACA_negctrl_site193],10.22 ± 0.042
14,TTTATATTGTTTTATTGTACATATATATTTATACAT [XGTACX_site6821],8.81 ± 0.4
15,TATAAAAAAAACGAAAAAAAAAAAAAAAATACAGGA [TGCATGCA_negctrl_site585],8.54 ± 0.61
16,TACAAAAAAATAAATAATAAAAAAAAATATATATAA [XGTACX_negctrl_site344],8.38 ± 0.38
17,ATTATAAGAAGGGGGGGTACATAAATATAAATGTAT [XGTACX_site5624],10.4 ± 0.2
18,CATTATATGATTTATGTGCACATTCATTTATTTTAA,8.83 ± 0.099
19,ATATTTTGTTATGAAACACACACATATATATATATA [CACACA_site9216],10.1 ± 0.16
20,GGGGGGGGAGGGTGAATACACACGTAATAATCATAA [CACACA_site1716],10.8 ± 0.15
21,AAAAAACACTTAAGGTGTACCTTTTAATATAAGTAT [XGTACX_site2397],8.38 ± 0.3
